This is an account of results in PubChem BioAssay (NCATS).

Results filed as inconclusive are left out. A number with no mark means an inactive call. Activity calls are given as the source filed them. The call rests on the fitted dose curve; in most records, active means well fitted cell-killing curve with a large enough effect; inconclusive means small, poorly fitted or top-dose-only effect; inactive means flat fitted curve, though single readings scatter. Bridge positions count the residues as written; N and C are the ends. Square brackets hold non-standard residues; d marks the D form. Side chains are listed from the residue outwards. Peptide text beside a SMILES is read from it. * marks the point of attachment. Phg(4-OMe) = COc1ccc([C@H](N)C(=O)O)cc1; d(aIle) = CC[C@H](C)[C@@H](N)C(=O)O; d(aThr) = C[C@@H](O)[C@@H](N)C(=O)O; NMeF = CN[C@@H](Cc1ccccc1)C(=O)O; Isobutyryl = CC(C)C(=O)*
On the % scale 0 is the no-effect control and ±100 the full control effect; potency means the concentration at half of the fitted maximal effect.

This assay can be described thus: SDT Cancer Cell Toxicity qHTS against the NCATS CANVASS Library (AID 1347365). Further: nearly all actives have a fitted effect of over 60% in size.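 On activity change, negative = cytotoxicity: SDT canine glioma cells 500 per well in 1536 well plates.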 The following applies: SDT dog glioma viability, ATP luminescence, 72 h; series mostly up to 46.1 µM; activity change, negative = cytotoxicity: at the top concentration. In outline:
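Canine SDT glioma cell toxicity was scored by ATP-dependent luminescence after a 72 hr incubation with an 11-point compound series.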
Consider `CC(C)=CCC[C@]12c3cc4c(cc3CC[C@@]1(C)[C@H](C)CC[C@@H]2O)[nH]c1ccccc14`, for which the “activity change, negative = cytotoxicity” value is -14.7%.

Take `C/C=C/C1C=CC2CC(C)CC(C)C2C1C(=O)CC(=O)NC(CO)C/C=C/CCCCC` (stereo not drawn): the Potency is 1.48 µM (active).

On to `C=C1CC[C@@H](Br)C(C)(C)[C@]12CC=C(C)C(=O)C2`, for which the “activity change, negative = cytotoxicity” value is 3.36%.

As to `C=CC(CCCCC)C1C(=O)NC(=O)C1C(=O)C1C(/C=C/C)C=CC2CC(C(=O)O)CC(C)C21` (stereo not drawn), the “activity change, negative = cytotoxicity” value is -16.1%.

As to `O=C1CC2OCC=C3CN4C5CC3C2[C@@H]2N1c1ccccc1[C@]52C[C@@H]4C1=C[C@H]2C3CC4N(CC[C@@]45c4ccccc4N(C1=O)[C@@H]25)C/C3=C/CO` (stereo partly drawn), the Potency was 20.9 µM (active).

As for `C=C1CC[C@@H](O[C@H]2C[C@@](O)([C@H](C)NC(=O)c3[nH]c(C)c(Cl)c3Cl)[C@H](O)[C@@H](C)O2)[C@@H]2C=C[C@H](C)C(/C(O)=C3/C(=O)[C@H](C(C)C)N([C@@H]4O[C@H](C)[C@H](OC(N)=O)[C@H](OC(C)=O)[C@@H]4OC)C3=O)[C@@H]12` (stereo partly drawn), the “activity change, negative = cytotoxicity” value is -7.47%.

Consider `CC[C@H](C)[C@H]1NC(=O)[C@@H](NC(=O)C(C)C)[C@@H](C)OC(=O)[C@H](COC(=O)CNC(C)=O)NC(=O)[C@@H]([C@@H](C)O)NC(=O)[C@H](Cc2ccccc2)N(C)C(=O)[C@H](c2ccc(OC)cc2)NC1=O` (Isobutyryl-T[d(aIle)][Phg(4-OMe)][NMeF][d(aThr)]S([Gly-Ac]); ester 1-C), for which the “activity change, negative = cytotoxicity” value was -14.3%.

Regarding `Cc1occ2c1C(=O)c1c(cc(O)c(O)c1O)C2=O`, the Potency was 1.05 µM (active).

Consider `COc1ccc2[nH]c3c(c2c1)CCN1C[C@H]2C[C@@H](OC(=O)c4cc(OC)c(OC)c(OC)c4)[C@H](OC)[C@@H](OC)[C@H]2C[C@H]31`, for which the Potency was 0.526 µM (active).

`C=C[C@](Cl)(CBr)CCC=C(C)C`: the “activity change, negative = cytotoxicity” value is -19%.

As for `CC(=O)O[C@H]1c2ccccc2-c2c3c(cc4c2[C@@H]1N(C(C)=O)CC4)OCO3`, the “activity change, negative = cytotoxicity” value is -18.6%.

Turning to `C=CC(CCCCC)C1C(=O)NC(=O)C1C(=O)C1C2C(C)CC(C(=O)O)CC2CC1(O)C(=O)/C=C/C` (stereo not drawn), the “activity change, negative = cytotoxicity” value was -1.7%.

As for `O[C@H]1c2ccccc2-c2c3c(cc4c2[C@@H]1NCC4)OCO3`, the Potency was 18.7 µM (active).

Consider `C[C@]12CCC[C@](C)(C(=O)O)[C@@H]1CC[C@@]1(C)c3cocc3CC[C@H]21`, for which the “activity change, negative = cytotoxicity” value was -14.5%.

Take `COc1cc(C2OCC3C(c4ccc(O)c(OC)c4)OCC23)ccc1O` (stereo not drawn): the activity change, negative = cytotoxicity was 2.04% [at 9.19 µM].

As to `C[n+]1cc2cc(C(N)=O)[nH]c3c(=N)c(Cl)c(N)c1c23`, the Potency is 16.6 µM (active).

For `COc1cc2c(c(O)c1O)C(=O)c1c(coc1C)C2=O`, the Potency is 14.8 µM (active).

On to `C/C1=C/[C@@H](C)[C@H](O)[C@@H](O)/C=C/CC/C=C/C(=O)O[C@@H]1[C@H](C)C(=O)CCCC1CC(=O)NC(=O)C1`, for which the Potency is 20.9 µM (active).

Regarding `CN1CC[C@]2(c3cccc4c3N[C@H]3N(C)CC[C@@]43[C@]34CCN(C)[C@H]3Nc3ccccc34)c3ccccc3N[C@H]12`, the Potency is 4.18 µM (active).

Turning to `CC(=O)Oc1cc2c(c(OC(C)=O)c1C1CCc3cc(Cl)c(Cl)n31)C(=O)n1c-2cc(Cl)c1Cl` (stereo not drawn), the Potency is 10.5 µM (active).

Consider `COc1cc2c(cc1OC)[C@@H](c1ccc3c(c1)OCO3)C(C)C(C)C2=O` (stereo partly drawn), for which the “activity change, negative = cytotoxicity” value was -18.2%.

For the compound `CC(C)C[C@@H]1c2c(O)c(C=O)c(O)c(C=O)c2O[C@]2(C)C=C[C@@H](C(C)C)C[C@H]12`, the “activity change, negative = cytotoxicity” value is -4.26%.

On to `C/C=C(/C)c1cc(O)c(C)c2c1Oc1cc(O)cc(C)c1C(=O)O2`, for which the “activity change, negative = cytotoxicity” value is 9.65%.

In the case of `CC(C)[C@]12CC[C@@]3(C)[C@H](C)CC[C@H](O)[C@@]3(CC1)c1cc3c(cc12)[nH]c1ccccc13`, the “activity change, negative = cytotoxicity” value was -0.456%.

In the case of `C[C@H]1C=C[C@H]2CCCC[C@@H]2[C@H]1C(=O)[C@H]1CC2=C(C(=O)O)CCN2C1=O`, the “activity change, negative = cytotoxicity” value is -6.6%.

Turning to `C/C=C(/C)c1c(Cl)c(OC)c(C)c2c1Oc1c(Cl)c(O)c(Cl)c(C)c1C(=O)O2`, the “activity change, negative = cytotoxicity” value is -7%.

Turning to `C/C(=C\CC[C@@H](C)[C@H]1CC[C@]2(C)C3=CCC4C(C)(C)[C@@H](O)C[C@@H](O)[C@]4(C)C3[C@H](O)C[C@@]12C)CO` (stereo partly drawn), the “activity change, negative = cytotoxicity” value is -3.4%.

Consider `COC12OC1(C13OC1(OC)C(=O)c1cc4cc(C)oc(=O)c4c(O)c1C3O)C(O)c1c(cc3cc(C)oc(=O)c3c1O)C2=O` (stereo not drawn), for which the “activity change, negative = cytotoxicity” value was 7.43%.
